Among the data in PubChem BioAssay (Tox21) are Potency and outcome values, retold here.

Values joined by “and” are separate entries in the source; they are usually repeats but may differ in a detail not shown here. Equal values may be shown once. Inconclusive results are not listed. Active and inactive are the calls of the source. Unless noted, calls follow the shape of the dose curve; as a rule, active = well fitted curve in the direction sought with a large enough effect in the repeat runs; inconclusive = weak or mixed curves; inactive = no such curve, though single readings can be large; an effect the other way counts as inactive or inconclusive.

Test [1] is described as follows: qHTS assay to test for compound auto fluorescence at 535 nm (green) in HEK293 cells (AID 720680).
Test [2] can be described thus: qHTS assay to test for compound auto fluorescence at 460 nm (blue) in HEK293 cell free culture (AID 720681). The method, boiled down:
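Compounds were added to cell-free DMEM with 10% FBS and fluorescence read directly. The blue channel used 405 nm excitation and 460 nm emission, with triamterene as the reference fluorophore.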
(In qHTS, concentration-response curves come from the screen itself.)

Test [3] in a line: qHTS assay to test for compound auto fluorescence at 535 nm (green) in HEK293 cell free culture (AID 720682). An outline of the steps: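 Each library compound, or DMSO control, is added by pintool to medium alone, comprising DMEM and 10% FBS. Emission at 535 nm following 485 nm excitation is quantified against fluorescein.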
Test [4] in a line: qHTS assay to test for compound auto fluorescence at 590 nm (red) in HEK293 cell free culture (AID 720683). The method, boiled down: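 Cell-free wells of DMEM with 10% FBS received compound, and intrinsic fluorescence was read at excitation/emission 540/590 nm. Values expressed as equivalence to Rose Bengal sodium.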
The nature of test [5]: qHTS assay to test for compound auto fluorescence at 590 nm (red) in HepG2 cell free culture (AID 720684). The method, boiled down:
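Compounds are added to culture medium (MEM, 10% FBS) lacking cells, then fluorescence is read at excitation 540 nm, emission 590 nm, with Rose Bengal sodium as the equivalency standard.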

Test [6] in a line: qHTS assay to test for compound auto fluorescence at 460 nm (blue) in HepG2 cell free culture (AID 720685). An outline of the steps: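 Compound (23 nL) or DMSO pinned into cell-free MEM with 10% FBS; blue fluorescence read at 405/460 nm excitation/emission, expressed as auto-fluorescence equivalency to triamterene.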
Test [7] can be described thus: qHTS assay to test for compound auto fluorescence at 535 nm (green) in HepG2 cell free culture (AID 720686).
Test [8] is described as follows: qHTS assay to test for compound auto fluorescence at 460 nm (blue) in HepG2 cells (AID 720687). An outline of the steps:
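HepG2 cells in MEM with 10% FBS, attached overnight at 37 C, were exposed to compound or DMSO for 1 hr at 37 C, 5% CO2. Blue fluorescence was read at 405/460 nm, with triamterene as reference fluorophore.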

Test [9] addresses Glucocorticoid receptor (Homo sapiens) (UniProt P04150). Put plainly: qHTS assay to identify small molecule antagonists of the glucocorticoid receptor (GR) signaling pathway (AID 720692; active = well fitted inhibition curve with a large enough effect in the signal ratio in the repeat runs, not every such curve was filed as active; the % refers to the signal ratio; also: potency is read from the fitted curve at half-maximal effect). An outline of the steps:
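GR-bla HeLa cells carrying a GRE-driven beta-lactamase reporter received compound after 4 h plating, then dexamethasone (5 nM final). After 18 h at 37C, the FRET substrate was loaded for 2 h at room temperature and fluorescence read.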

Test [10] is described as follows: qHTS assay to identify small molecule antagonists of the glucocorticoid receptor (GR) signaling pathway - cell viability counter screen (AID 720693). Also: nearly all actives have a fitted effect of over 55% in size. Also: potency is read from the fitted curve at half-maximal effect.
A short description of test [11]: qHTS assay for identifying genotoxic compounds that show differential cytotoxicity against isogenic chicken DT40 cell lines with known DNA damage response pathways - wild type cell line (AID 743012). Also: nearly all actives have a fitted effect of over 60% in size. Also: potency is read from the fitted curve at half-maximal effect. The method, boiled down: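 Wild-type DT40 cells (300/well) exposed to compounds for 40 hours at 37 C/5% CO2. Viability read by CellTiter-Glo luminescence after 30 min at room temperature.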

The nature of test [12]: qHTS assay for identifying genotoxic compounds that show differential cytotoxicity against isogenic chicken DT40 cell lines with known DNA damage response pathways - Rev3 mutant cell line (AID 743014). Also: nearly all actives have a fitted effect of over 55% in size. Also: potency is read from the fitted curve at half-maximal effect.
Test [13] can be described thus: qHTS assay for identifying genotoxic compounds that show differential cytotoxicity against isogenic chicken DT40 cell lines with known DNA damage response pathways - Rad54/Ku70 mutant cell line (AID 743015). Also: nearly all actives have a fitted effect of over 60% in size. Also: potency is read from the fitted curve at half-maximal effect.
Test [14] is described as follows: qHTS assay to identify small molecule antagonists of the androgen receptor (AR) signaling pathway - cell viability counter screen (AID 743033; also: nearly all actives have a fitted effect of over 45% in size; also: potency is read from the fitted curve at half-maximal effect).
Test [15] in a line: qHTS assay to identify small molecule antagonists of the androgen receptor (AR) signaling pathway using the MDA cell line - cell viability counter screen (AID 743041; also: nearly all actives have a fitted effect of over 45% in size; also: potency is read from the fitted curve at half-maximal effect). The method, boiled down:
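Same-well cytotoxicity was assessed by CellTiter-Fluor in MDA-kb2 AR-luc cells after 16 h of compound treatment under R1881 agonism.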

The target in test [16] is Glucocorticoid receptor (Homo sapiens) (UniProt P04150). The test can be described thus: qHTS assay to identify small molecule agonists of the glucocorticoid receptor (GR) signaling pathway (AID 720691; active = well fitted activation curve with a large enough effect in the signal ratio in the repeat runs, not every such curve was filed as active; the % refers to the signal ratio). Particulars: GR-bla HeLa, beta-lactamase reporter ratio, 18 h; activation: at 62.4 µM (top of the series). The method, boiled down: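 GR-bla HeLa cells carrying a GRE-driven beta-lactamase reporter, exposed to compounds for 18 h at 37 C. Reporter activation read as fluorescence after 2 h with LiveBLAzer B/G FRET substrate at room temperature.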
Sequence of Glucocorticoid receptor (Homo sapiens) (P04150 whole entry, looked up): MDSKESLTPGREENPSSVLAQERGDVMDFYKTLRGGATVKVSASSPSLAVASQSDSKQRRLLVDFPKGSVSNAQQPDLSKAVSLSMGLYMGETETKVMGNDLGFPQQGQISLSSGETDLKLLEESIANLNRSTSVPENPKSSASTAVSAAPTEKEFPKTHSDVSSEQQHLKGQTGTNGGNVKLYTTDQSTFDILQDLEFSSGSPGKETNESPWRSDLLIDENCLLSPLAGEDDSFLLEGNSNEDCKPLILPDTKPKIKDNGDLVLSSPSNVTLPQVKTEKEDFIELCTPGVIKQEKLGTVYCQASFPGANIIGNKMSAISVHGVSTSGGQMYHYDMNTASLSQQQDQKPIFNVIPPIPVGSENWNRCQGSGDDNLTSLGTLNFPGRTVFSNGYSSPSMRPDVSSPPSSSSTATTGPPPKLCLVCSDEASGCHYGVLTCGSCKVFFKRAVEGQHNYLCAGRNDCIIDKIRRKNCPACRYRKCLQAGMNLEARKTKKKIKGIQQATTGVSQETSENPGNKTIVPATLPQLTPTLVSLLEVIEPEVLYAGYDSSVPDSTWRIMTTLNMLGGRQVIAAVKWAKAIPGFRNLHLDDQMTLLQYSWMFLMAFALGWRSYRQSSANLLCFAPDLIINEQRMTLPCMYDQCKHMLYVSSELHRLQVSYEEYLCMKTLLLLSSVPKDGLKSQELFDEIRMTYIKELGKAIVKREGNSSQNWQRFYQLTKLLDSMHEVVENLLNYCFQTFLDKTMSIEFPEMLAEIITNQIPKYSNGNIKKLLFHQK

Test [17] addresses Androgen receptor (Homo sapiens) (UniProt P10275). Put plainly: qHTS assay to identify small molecule antagonists of the androgen receptor (AR) signaling pathway (AID 743035; active = well fitted inhibition curve with a large enough effect in the signal ratio in the repeat runs, not every such curve was filed as active; the % refers to the signal ratio). An outline of the steps: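 HEK293 cells stably carrying UAS-beta-lactamase reporter, 2,000/well, given compounds plus R1881 agonist and incubated 16 h at 37C. LiveBLAzer B/G FRET substrate then added for 2 h at room temperature before fluorescence reading.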

The target is the same in test [18]. Put plainly: qHTS assay to identify small molecule agonists of the androgen receptor (AR) signaling pathway (AID 743036; active = well fitted activation curve with a large enough effect in the signal ratio in the repeat runs, with a control signal flat, not every such curve was filed as active; the % refers to the signal ratio). The method, boiled down: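 Following a 4 h settling period, AR-UAS-bla HEK293 cells were dosed with compounds for 16 h at 37C. A 2 h room-temperature incubation with LiveBLAzer B/G FRET substrate preceded the fluorescence measurement.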
For test [19] the target is unchanged. Put plainly: qHTS assay to identify small molecule agonists of the androgen receptor (AR) signaling pathway using the MDA cell line (AID 743040; also: nearly all actives have a fitted effect of over 20% in size). The method, boiled down: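 Human breast carcinoma MDA-kb2 reporter cells (MMTV-luc, AR/GR elements) were treated for 16 h at 37C in 0% CO2 following a 5 h settling period. Signal was quantified by ONE-Glo luminescence.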

The target is the same in test [20]. The test can be described thus: qHTS assay to identify small molecule antagonists of the androgen receptor (AR) signaling pathway using the MDA cell line (AID 743042; also: nearly all actives have a fitted effect of over 55% in size; also: potency is read from the fitted curve at half-maximal effect). The method, boiled down:
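MDA-kb2 breast carcinoma cells carrying MMTV-luciferase (AR/GR responsive) were co-treated with compounds and the agonist R1881 for 16 h at 37C. Inhibition read as ONE-Glo luminescence; CellTiter-Fluor fluorescence measured in parallel for cytotoxicity.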

Sequence of Androgen receptor (Homo sapiens) (P10275 whole entry, looked up): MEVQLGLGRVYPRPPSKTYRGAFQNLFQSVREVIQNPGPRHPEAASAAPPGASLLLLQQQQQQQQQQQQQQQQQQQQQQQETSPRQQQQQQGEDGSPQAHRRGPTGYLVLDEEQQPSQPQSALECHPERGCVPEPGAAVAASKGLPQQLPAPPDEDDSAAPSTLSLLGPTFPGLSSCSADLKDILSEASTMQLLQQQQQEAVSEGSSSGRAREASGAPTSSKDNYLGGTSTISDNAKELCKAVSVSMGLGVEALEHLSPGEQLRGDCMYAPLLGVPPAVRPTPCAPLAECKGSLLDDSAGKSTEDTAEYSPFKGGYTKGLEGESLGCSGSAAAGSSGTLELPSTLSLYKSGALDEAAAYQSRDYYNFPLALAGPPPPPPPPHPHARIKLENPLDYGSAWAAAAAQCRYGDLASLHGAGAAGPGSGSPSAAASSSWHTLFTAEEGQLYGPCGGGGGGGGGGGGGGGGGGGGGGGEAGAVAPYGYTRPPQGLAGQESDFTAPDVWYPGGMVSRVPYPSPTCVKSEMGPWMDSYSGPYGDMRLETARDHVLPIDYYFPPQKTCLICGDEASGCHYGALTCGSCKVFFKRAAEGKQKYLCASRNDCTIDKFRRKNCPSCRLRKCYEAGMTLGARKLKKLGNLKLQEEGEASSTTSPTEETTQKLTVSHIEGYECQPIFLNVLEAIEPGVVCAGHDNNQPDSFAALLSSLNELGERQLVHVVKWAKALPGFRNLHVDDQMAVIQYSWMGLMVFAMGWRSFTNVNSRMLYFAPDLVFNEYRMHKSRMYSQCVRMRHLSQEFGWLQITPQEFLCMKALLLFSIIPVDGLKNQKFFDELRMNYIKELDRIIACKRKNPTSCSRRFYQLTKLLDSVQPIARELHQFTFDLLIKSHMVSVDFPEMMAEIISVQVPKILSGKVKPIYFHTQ

Take `CCCCCCC(=O)O[C@H]1CC[C@H]2[C@@H]3CCc4cc(O)ccc4[C@H]3CC[C@]12C`: the Potency result in test [1], in [2], in test [3], in test [4], in [5] and in test [7] was “inactive” throughout. Also, the Potency entry in test [10], in test [11], in [12], in test [13], in test [14] and in [15] was “inactive” throughout. In addition, the call in test [6] and in test [8] was inactive. In addition, the Potency in test [9] was 7.56 µM (active).
Consider `CC(CN(C)C)CN1c2ccccc2Sc2ccc(C(F)(F)F)cc21` (stereo not given), for which the Potency result in test [1], in test [2], in test [3], in [4], in [5] and in test [7] was “inactive” each time. Besides, the Potency result in test [16], in test [14] and in test [15] was “inactive” throughout. The compound was classed as inactive in test [6] and in test [8]. The Potency in test [11] is 5.96 µM (active); in test [12], 7.5 µM (active); in test [13], 9.44 µM (active).
With `CC1(C)S[C@@H]2[C@H](NC(=O)C(N)c3ccccc3)C(=O)N2[C@H]1C(=O)OC1OC(=O)c2ccccc21` (stereo not given in full), the Potency entry in test [1], in test [2], in test [3], in [4], in [5] and in [7] was “inactive” in each case. Moreover, the Potency result in test [10], in test [11], in [12] and in test [13] was “inactive” throughout. Besides, the call in [6] and in [8] was inactive.
`CCC(=O)c1ccc2c(c1)N(CCCN1CCN(CCO)CC1)c1ccccc1S2`: the Potency result in test [1], in [2], in test [3], in test [4], in test [5] and in test [7] was “inactive” each time. For the same compound, the Potency entry in test [10] was “inactive”. The compound was classed as inactive in test [6] and in test [8]. The Potency is 2.66 µM (active) in [11], 2.66 µM (active) in [12] and 4.22 µM (active) in test [13].
In the case of `CCCCOC(=O)C(=O)Nc1cccc(-c2nn[nH]n2)c1`, the Potency result in test [1], in [2], in [3], in test [4], in [5] and in test [7] was “inactive” throughout. The Potency result in [10], in test [11], in test [12], in test [13], in test [14] and in test [17] was “inactive” each time. Further, the Potency result in [18], in test [19], in test [15] and in test [20] was “inactive” throughout. Further, the compound was called inactive in test [6] and in [8].
As for `CN=C1C=CC(=C(c2ccc(N(C)C)cc2)c2ccc(N(C)C)cc2)C=C1`, the Potency result in [1], in [2], in [3], in test [4], in test [5] and in test [7] was “inactive” throughout. In test [19], the Potency result was “inactive”. The compound was called inactive in [6] and in [8]. Moreover, the Potency in test [10] is 7.56 µM (active); in test [11] it was 0.531 µM (active); in [12], 1.06 µM (active); in [13], 0.75 µM (active); in test [14], 0.535 µM (active); in test [15], 7.5 µM (active). Moreover, the Potency in [20] was 3.76 µM (active).
For the compound `COC(=O)[C@H]1[C@H]2C[C@@H]3c4[nH]c5ccccc5c4CCN3C[C@H]2C[C@@H](OC(=O)c2cc(OC)c(OC)c(OC)c2)[C@@H]1OC`, the Potency entry in test [1], in test [2], in test [3], in test [4], in [5] and in test [7] was “inactive” each time. The Potency entry in [10] and in test [15] was “inactive” throughout. Moreover, the call in test [6] and in test [8] was inactive. Moreover, the Potency in test [11] was 1.06 µM (active) and 11.9 µM (active); in test [12], 1.68 µM (active) and 21.1 µM (active); in [13], 1.68 µM (active) and 26.6 µM (active).
